Test results: paper PMC7862700, “An all-to-all approach to the identification of sequence-specific readers for epigenetic DNA modifications on cytosine”

Experiments:
Test in all cases: DAPPL (digital affinity profiling via proximity ligation, sequencing); 10 mM Tris-HCl pH 7.5, 50 mM NaCl, 1 mM DTT, 4% glycerol, room temperature, 30 min; GST-TFs on glutathione beads, 16-mer random dsDNA library, 0.1% formaldehyde crosslink after washing; high values mean tight binding
FLI1 = target: T1, FLI1 (Homo sapiens, UniProt Q01543 1-452); conditions: protein: recombinant; tags: N-terminal GST; dsDNA, one strand shown
T1 sequence: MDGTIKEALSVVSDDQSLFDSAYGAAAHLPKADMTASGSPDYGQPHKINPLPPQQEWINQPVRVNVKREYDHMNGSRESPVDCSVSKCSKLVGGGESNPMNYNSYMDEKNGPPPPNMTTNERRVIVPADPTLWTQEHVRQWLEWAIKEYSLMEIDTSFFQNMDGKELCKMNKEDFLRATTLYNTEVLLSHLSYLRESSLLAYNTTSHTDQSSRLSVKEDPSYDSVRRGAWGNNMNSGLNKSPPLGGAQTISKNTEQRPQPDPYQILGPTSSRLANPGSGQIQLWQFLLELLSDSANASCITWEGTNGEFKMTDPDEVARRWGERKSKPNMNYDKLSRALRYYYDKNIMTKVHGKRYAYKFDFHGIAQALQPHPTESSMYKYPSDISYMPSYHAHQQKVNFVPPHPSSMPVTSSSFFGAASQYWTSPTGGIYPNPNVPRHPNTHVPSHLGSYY
Method in brief: (§1)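 Human transcription factors were made in yeast as GST fusions, captured on glutathione beads and barcoded with DNA. With a tag-only sample included, the pool was incubated with 200 nmole of a random double-stranded 16-mer DNA library in Tris/NaCl/DTT/glycerol buffer at room temperature for 30 min, then crosslinked with 0.1% formaldehyde after washing, ligated by proximity, amplified and sequenced. For binding signal, each hexamer's read frequency for a factor is divided by its frequency for the tag-only sample.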

ELK1 = target: T2, ELK1 (Homo sapiens, UniProt P19419 1-428); conditions: protein: recombinant; tags: N-terminal GST; dsDNA, one strand shown
T2 sequence: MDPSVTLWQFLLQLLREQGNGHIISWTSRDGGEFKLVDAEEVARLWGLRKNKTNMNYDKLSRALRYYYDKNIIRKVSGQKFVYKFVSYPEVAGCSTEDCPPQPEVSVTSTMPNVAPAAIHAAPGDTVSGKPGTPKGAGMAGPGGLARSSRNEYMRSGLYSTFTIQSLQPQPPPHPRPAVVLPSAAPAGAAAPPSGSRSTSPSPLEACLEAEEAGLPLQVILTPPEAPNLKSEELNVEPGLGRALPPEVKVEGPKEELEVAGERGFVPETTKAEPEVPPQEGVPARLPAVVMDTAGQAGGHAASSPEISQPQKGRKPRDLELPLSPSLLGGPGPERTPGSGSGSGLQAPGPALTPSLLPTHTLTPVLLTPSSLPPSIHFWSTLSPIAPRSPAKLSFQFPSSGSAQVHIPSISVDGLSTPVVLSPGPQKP
Method in brief: as §1

GABPA = target: T3, GABPA (Homo sapiens, UniProt Q06546 1-454); conditions: protein: recombinant; tags: N-terminal GST; dsDNA, one strand shown
T3 sequence: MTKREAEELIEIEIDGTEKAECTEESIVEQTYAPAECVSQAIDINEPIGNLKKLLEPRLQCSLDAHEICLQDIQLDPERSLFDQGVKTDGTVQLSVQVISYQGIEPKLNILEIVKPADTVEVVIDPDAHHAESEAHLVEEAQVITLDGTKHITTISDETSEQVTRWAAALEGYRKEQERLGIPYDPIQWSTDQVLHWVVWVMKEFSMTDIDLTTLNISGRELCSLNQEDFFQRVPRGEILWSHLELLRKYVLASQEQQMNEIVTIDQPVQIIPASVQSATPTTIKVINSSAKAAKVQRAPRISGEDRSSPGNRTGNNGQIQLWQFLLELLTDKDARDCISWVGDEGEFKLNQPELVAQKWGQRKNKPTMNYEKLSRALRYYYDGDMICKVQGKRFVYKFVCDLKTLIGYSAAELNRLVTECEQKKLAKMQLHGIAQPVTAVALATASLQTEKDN
Method in brief: as §1

ERG = target: T4, ERG (Homo sapiens, UniProt P11308 1-479); conditions: protein: recombinant; tags: N-terminal GST; dsDNA, one strand shown
T4 sequence: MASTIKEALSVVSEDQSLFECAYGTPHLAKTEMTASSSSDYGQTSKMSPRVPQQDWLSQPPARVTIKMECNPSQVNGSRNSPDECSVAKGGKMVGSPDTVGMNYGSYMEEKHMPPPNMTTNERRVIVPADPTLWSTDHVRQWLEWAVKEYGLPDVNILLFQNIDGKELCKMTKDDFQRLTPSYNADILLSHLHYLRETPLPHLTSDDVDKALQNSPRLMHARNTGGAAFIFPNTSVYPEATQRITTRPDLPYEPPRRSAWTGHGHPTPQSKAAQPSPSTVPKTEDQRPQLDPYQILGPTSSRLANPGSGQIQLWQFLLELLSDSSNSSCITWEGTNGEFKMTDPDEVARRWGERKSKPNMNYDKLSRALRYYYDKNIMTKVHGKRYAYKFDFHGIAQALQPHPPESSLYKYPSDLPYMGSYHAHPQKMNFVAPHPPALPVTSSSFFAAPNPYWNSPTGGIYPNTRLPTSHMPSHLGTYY
Method in brief: as §1

ELF1 = ELF1 (Homo sapiens, UniProt P32519 1-619); conditions: protein: recombinant; tags: N-terminal GST; dsDNA, one strand shown
ELF1, sequence (P32519 whole entry): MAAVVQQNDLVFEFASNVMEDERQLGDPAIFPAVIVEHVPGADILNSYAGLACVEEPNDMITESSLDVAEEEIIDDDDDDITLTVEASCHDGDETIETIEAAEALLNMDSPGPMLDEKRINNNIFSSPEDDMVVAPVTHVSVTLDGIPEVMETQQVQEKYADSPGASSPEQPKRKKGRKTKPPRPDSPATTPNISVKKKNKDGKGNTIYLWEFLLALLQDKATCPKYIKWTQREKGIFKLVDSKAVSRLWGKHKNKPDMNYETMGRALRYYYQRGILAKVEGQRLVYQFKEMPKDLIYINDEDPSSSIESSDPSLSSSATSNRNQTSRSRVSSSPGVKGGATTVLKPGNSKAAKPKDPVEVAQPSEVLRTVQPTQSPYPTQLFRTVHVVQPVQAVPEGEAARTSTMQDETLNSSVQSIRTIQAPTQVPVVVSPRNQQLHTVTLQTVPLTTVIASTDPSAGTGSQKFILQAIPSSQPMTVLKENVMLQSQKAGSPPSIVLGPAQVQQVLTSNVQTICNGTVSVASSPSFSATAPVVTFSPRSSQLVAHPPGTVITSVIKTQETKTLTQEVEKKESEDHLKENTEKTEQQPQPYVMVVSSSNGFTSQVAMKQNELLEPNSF
Method in brief: as §1

EHF = target: T5, EHF (Homo sapiens, UniProt Q9NZC4 1-300); conditions: protein: recombinant; tags: N-terminal GST; dsDNA, one strand shown
T5 sequence: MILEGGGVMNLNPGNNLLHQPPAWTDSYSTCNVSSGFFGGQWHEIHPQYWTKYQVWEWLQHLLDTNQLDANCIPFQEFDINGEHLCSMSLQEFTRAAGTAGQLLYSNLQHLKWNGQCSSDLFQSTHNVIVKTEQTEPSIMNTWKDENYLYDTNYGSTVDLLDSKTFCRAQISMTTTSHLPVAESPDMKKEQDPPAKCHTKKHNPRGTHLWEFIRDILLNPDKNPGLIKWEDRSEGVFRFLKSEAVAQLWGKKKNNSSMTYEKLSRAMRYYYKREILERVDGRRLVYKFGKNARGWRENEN
Method in brief: as §1

SPI1 = SPI1 (Homo sapiens, UniProt P17947 1-270); conditions: protein: recombinant; tags: N-terminal GST; dsDNA, one strand shown
Method in brief: as §1

SPIB = SPIB (Homo sapiens, UniProt Q01892 1-262); conditions: protein: recombinant; tags: N-terminal GST; dsDNA, one strand shown
SPIB, sequence (Q01892 whole entry): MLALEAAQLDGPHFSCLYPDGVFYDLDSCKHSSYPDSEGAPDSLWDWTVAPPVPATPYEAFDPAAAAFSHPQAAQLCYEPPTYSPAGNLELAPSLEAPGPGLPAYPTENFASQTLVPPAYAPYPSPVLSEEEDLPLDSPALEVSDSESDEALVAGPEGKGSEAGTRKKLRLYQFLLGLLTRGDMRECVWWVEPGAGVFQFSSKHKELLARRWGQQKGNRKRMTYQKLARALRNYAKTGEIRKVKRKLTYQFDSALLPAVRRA
Method in brief: as §1

ELK3 = target: T6, ELK3 (Homo sapiens, UniProt P41970 1-407); conditions: protein: recombinant; tags: N-terminal GST; dsDNA, one strand shown
T6 sequence: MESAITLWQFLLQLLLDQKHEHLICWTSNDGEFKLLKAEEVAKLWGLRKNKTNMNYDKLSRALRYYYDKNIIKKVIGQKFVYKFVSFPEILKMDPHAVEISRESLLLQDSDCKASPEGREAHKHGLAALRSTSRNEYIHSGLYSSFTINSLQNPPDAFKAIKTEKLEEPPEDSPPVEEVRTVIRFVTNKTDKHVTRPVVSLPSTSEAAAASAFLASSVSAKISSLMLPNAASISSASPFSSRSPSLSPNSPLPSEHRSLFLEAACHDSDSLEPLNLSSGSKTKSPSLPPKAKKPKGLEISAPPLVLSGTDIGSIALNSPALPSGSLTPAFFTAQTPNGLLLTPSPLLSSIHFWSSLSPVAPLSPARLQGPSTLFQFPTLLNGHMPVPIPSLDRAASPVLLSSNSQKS
Method in brief: as §1

FEV = target: T7, FEV (Homo sapiens, UniProt Q99581 1-238); conditions: protein: recombinant; tags: N-terminal GST; dsDNA, one strand shown
T7 sequence: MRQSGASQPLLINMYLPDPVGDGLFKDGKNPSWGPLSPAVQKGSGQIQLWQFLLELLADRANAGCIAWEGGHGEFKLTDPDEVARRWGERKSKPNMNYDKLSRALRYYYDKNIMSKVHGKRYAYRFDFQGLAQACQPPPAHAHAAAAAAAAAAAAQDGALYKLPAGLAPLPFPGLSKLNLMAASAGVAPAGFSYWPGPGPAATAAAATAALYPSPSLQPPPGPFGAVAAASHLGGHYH
Method in brief: as §1

ETV5 = ETV5 (Homo sapiens, UniProt P41161 1-510); conditions: protein: recombinant; tags: N-terminal GST; dsDNA, one strand shown
ETV5, sequence (P41161 whole entry): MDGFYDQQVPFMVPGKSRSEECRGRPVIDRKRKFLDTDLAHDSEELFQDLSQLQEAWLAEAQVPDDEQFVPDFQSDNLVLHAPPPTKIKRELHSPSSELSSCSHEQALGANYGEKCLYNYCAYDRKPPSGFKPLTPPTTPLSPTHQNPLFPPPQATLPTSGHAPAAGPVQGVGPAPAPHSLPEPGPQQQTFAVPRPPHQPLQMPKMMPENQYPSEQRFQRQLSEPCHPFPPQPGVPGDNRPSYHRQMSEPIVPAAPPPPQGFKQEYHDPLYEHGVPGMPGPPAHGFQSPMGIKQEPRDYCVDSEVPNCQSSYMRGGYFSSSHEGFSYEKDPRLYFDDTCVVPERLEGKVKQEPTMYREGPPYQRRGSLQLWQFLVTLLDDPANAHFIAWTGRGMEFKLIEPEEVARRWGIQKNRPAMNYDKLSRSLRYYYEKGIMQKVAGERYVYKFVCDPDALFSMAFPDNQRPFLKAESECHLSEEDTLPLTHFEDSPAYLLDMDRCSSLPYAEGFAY
Method in brief: as §1

HSF1 = HSF1 (Homo sapiens, UniProt Q00613 1-529); conditions: protein: recombinant; tags: N-terminal GST; chain copies: 3; dsDNA, one strand shown
HSF1, sequence (Q00613 whole entry): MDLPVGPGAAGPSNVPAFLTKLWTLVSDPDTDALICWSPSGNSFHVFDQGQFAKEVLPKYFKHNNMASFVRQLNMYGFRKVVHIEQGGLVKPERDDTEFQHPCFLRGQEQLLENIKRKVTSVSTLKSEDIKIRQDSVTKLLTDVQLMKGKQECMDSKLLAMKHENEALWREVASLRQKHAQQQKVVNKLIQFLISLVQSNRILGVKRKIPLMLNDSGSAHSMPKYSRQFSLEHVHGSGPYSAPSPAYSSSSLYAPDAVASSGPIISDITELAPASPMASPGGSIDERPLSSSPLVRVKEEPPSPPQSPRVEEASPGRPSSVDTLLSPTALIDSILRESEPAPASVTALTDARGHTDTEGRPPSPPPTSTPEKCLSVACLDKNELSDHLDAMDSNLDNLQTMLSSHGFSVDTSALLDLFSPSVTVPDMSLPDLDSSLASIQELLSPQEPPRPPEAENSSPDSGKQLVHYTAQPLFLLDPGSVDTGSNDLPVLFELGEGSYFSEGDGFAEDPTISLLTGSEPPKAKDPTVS
Method in brief: as §1

SPIC = target: T8, SPIC (Homo sapiens, UniProt Q8N5J4 1-248); conditions: protein: recombinant; tags: N-terminal GST; dsDNA, one strand shown
T8 sequence: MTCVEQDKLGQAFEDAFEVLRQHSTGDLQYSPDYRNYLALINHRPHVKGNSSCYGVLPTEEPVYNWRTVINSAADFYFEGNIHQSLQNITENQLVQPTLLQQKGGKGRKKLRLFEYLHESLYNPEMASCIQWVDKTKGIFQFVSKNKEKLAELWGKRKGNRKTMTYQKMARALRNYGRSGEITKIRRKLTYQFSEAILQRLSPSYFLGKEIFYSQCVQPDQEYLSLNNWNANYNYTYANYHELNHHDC
Method in brief: as §1

ELF4 = ELF4 (Homo sapiens, UniProt Q99607 1-663); conditions: protein: recombinant; tags: N-terminal GST; dsDNA, one strand shown
ELF4, sequence (Q99607 whole entry): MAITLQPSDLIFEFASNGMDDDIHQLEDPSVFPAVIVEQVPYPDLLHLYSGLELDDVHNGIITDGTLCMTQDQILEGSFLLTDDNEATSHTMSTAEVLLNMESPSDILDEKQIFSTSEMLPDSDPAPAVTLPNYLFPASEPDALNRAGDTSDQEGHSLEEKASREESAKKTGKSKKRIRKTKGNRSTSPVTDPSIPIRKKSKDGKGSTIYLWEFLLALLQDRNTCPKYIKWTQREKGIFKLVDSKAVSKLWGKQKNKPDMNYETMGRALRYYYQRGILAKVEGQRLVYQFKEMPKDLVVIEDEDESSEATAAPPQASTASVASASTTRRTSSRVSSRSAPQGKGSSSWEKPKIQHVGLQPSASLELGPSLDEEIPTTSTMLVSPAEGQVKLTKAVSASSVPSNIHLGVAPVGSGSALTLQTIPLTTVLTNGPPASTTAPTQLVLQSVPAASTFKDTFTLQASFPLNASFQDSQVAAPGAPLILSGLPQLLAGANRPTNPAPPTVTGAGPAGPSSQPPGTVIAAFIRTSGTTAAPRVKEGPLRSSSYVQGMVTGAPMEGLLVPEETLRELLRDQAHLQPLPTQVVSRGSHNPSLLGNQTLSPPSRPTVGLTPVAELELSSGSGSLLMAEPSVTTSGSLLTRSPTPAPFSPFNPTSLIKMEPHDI
Method in brief: as §1

ELK4 = target: T9, ELK4 (Homo sapiens, UniProt P28324-2 1-405); conditions: protein: recombinant; tags: N-terminal GST; dsDNA, one strand shown
T9 sequence: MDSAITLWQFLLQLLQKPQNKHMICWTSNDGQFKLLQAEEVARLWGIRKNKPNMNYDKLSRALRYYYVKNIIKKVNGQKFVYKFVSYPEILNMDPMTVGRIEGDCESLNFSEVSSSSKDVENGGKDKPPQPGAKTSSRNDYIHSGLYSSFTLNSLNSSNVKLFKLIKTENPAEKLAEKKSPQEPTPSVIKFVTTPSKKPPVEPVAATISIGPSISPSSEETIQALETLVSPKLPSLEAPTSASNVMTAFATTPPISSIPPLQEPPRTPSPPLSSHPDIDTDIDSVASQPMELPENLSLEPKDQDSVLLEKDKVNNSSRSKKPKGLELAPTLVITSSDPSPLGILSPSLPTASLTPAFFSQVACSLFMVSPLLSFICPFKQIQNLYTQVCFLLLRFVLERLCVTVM
Method in brief: as §1

ETV2 = target: T10, ETV2 (Homo sapiens, UniProt O00321 1-342); conditions: protein: recombinant; tags: N-terminal GST; dsDNA, one strand shown
T10 sequence: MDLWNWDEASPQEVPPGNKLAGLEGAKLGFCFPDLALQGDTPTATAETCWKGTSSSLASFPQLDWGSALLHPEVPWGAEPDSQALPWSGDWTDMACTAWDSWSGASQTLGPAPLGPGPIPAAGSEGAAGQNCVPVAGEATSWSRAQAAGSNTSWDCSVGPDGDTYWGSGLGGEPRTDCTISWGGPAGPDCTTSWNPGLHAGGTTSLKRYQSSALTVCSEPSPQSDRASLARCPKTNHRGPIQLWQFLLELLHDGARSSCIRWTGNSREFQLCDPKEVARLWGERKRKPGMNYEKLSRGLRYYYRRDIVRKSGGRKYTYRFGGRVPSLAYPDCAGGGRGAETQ
Method in brief: as §1

ELF3 = target: T11, ELF3 (Homo sapiens, UniProt P78545 1-371); conditions: protein: recombinant; tags: N-terminal GST; dsDNA, one strand shown
T11 sequence: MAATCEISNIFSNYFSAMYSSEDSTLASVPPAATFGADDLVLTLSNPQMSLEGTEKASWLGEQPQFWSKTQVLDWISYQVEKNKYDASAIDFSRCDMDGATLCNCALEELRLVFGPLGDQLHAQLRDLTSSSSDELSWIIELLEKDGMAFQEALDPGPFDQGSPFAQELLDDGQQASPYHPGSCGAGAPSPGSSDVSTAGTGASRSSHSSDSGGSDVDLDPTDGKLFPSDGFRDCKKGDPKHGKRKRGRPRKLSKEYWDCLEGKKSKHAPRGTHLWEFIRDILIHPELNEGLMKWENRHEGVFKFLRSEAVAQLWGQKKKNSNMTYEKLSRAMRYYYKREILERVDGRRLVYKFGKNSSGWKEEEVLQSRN
Method in brief: as §1

CRX = CRX (Homo sapiens, UniProt O43186 1-299); conditions: protein: recombinant; tags: N-terminal GST; dsDNA, one strand shown
CRX, sequence (O43186 whole entry): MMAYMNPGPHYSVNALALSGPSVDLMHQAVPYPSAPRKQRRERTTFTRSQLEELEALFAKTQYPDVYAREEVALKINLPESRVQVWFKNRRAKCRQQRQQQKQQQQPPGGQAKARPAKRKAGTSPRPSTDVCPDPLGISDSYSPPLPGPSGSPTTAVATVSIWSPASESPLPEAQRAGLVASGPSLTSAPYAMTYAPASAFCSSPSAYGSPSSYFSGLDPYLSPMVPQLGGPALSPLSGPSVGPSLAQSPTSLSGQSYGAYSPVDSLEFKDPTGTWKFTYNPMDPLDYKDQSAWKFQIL
Method in brief: as §1

ETV1 = ETV1 (Homo sapiens, UniProt P50549 1-477); conditions: protein: recombinant; tags: N-terminal GST; dsDNA, one strand shown
ETV1, sequence (P50549 whole entry): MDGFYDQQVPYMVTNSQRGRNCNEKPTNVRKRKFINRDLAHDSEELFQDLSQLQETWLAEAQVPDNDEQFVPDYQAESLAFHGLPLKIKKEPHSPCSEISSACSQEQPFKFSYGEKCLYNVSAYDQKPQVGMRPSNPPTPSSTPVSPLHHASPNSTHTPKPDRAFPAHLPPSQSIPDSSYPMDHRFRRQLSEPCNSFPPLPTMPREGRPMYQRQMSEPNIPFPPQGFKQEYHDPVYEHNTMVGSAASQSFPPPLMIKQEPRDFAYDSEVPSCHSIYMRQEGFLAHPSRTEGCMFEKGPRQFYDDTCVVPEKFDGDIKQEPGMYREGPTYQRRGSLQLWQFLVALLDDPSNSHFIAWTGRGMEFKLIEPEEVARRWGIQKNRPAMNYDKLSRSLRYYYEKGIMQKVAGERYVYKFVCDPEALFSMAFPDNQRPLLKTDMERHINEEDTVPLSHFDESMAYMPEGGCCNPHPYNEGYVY
Method in brief: as §1

For ATGATA, which binding signal (FLI1) is on record?
Its binding signal is 1.22 fold enrichment (6-mer frequency, TF over GST control).

What about the binding signal (ELK1) of the same sequence?
Its binding signal is 1.23 fold enrichment (6-mer frequency, TF over GST control).

What about the binding signal (GABPA) of the same sequence?
The binding signal was 1.16 fold enrichment (6-mer frequency, TF over GST control).

And the binding signal (ERG)?
The binding signal was 1.26 fold enrichment (6-mer frequency, TF over GST control).

And the binding signal (ELF1)?
The binding signal was 1.24 fold enrichment (6-mer frequency, TF over GST control).

And the binding signal (EHF)?
The binding signal was 1.32 fold enrichment (6-mer frequency, TF over GST control).

And the binding signal (SPI1)?
Its binding signal is 1.2 fold enrichment (6-mer frequency, TF over GST control).

And the binding signal (SPIB)?
Its binding signal is 1.21 fold enrichment (6-mer frequency, TF over GST control).

And the binding signal (ELK3)?
Its binding signal is 1.34 fold enrichment (6-mer frequency, TF over GST control).

And the binding signal (FEV)?
The binding signal was 1.25 fold enrichment (6-mer frequency, TF over GST control).

What about the binding signal (ETV5) of the same sequence?
Its binding signal is 1.17 fold enrichment (6-mer frequency, TF over GST control).

What about the binding signal (HSF1) of the same sequence?
Its binding signal is 1.23 fold enrichment (6-mer frequency, TF over GST control).

What about the binding signal (SPIC) of the same sequence?
The binding signal was 1.07 fold enrichment (6-mer frequency, TF over GST control).

What about the binding signal (ELF4) of the same sequence?
Its binding signal is 1.26 fold enrichment (6-mer frequency, TF over GST control).

And the binding signal (ELK4)?
The binding signal was 1.27 fold enrichment (6-mer frequency, TF over GST control).

And the binding signal (ETV2)?
The binding signal was 1.2 fold enrichment (6-mer frequency, TF over GST control).

What about the binding signal (ELF3) of the same sequence?
The binding signal was 1.21 fold enrichment (6-mer frequency, TF over GST control).

And the binding signal (CRX)?
Its binding signal is 1.39 fold enrichment (6-mer frequency, TF over GST control).

And the binding signal (ETV1)?
The binding signal was 1.17 fold enrichment (6-mer frequency, TF over GST control).
